# Assay results taken from PubChem BioAssay.
# Activity calls are given as the source filed them.
# Tests used:
# [1] = optical density shifts of acrAB sulA E. coli – strain DRC41, OD650, 48 h, E. coli filamentation inducer project, primary screen (AID 1152); settings: higher = more signal, called active from +8 up or from −8 down;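 further: E. coli MC1000 strain DRC41 lacking acrAB efflux pump and sulA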
# [2] = probe aLefty1 binding on compound microarray – biochemical, small-molecule microarray, 635/667 nm fluorescence, primary screen (AID 1153); settings: higher = more signal;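 further: score merges spot fluorescence with signal-to-noise ratio from the scanned slide images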
# [3] = plasmodial surface anion channel blockers, osmotic lysis – cell-based, P. falciparum Indochina, OD700, 1 h, primary screen (AID 1154); settings: P. falciparum Indochina infected RBC osmotic lysis, higher = more signal, called active from +8 up or from −8 down
# [4] = plasmodial surface anion channel blockers, osmotic lysis – cell-based, P. falciparum Indochina, OD700, 2 h, primary screen (AID 1155);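 further: lysis reports solute entry through the parasite surface anion channel PSAC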; settings: P. falciparum Indochina infected erythrocytes, higher = more signal, called active from +8 up or from −8 down
# [5] = changes in parasitized red cell lysis, either direction – P. falciparum Indochina, OD700, 3 h, PSAC antagonist project, primary screen (AID 1156); settings: P. falciparum-infected erythrocytes, osmotic lysis, higher = more signal, called active from +8 up or from −8 down
# [6] = plasmodial surface anion channel blockers, osmotic lysis – cell-based, P. falciparum Indochina, OD700, 18 h, primary screen (AID 1157); settings: P. falciparum Indochina infected erythrocytes, osmotic lysis OD700, 18 h; higher = more signal, called active from +8 up or from −8 down
# [7] = S6 kinase pathway phospho-S6 level changes – cell-based, A549, cytoblot, luminescence, serum-stimulated, primary screen (AID 1158); settings: 5 h, higher = more signal;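 further: serum-stimulated A549 lung adenocarcinoma cells; signal is phosphorylated S6 detected by cytoblot immunostaining with HRP secondary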
# [8] = target: NADPH oxidase 2 (Homo sapiens) (UniProt P04839); experiment: compounds shifting NOX2 Amplex Red fluorescence – cell-based, HEK293-NOX2, PMA-stimulated, NOX inhibitor project, primary screen (AID 1159); settings: 45 min, higher = more signal, called active from +8 up or from −8 down; further: test concentration not given here
# [9] = target: NADPH oxidase 4 (Homo sapiens) (UniProt Q9NPH5); experiment: compounds shifting NOX4 Amplex Red fluorescence – cell-based, HEK293-NOX4, tetracycline-induced, NOX inhibitor project, primary screen (AID 1160); settings: HEK293-NOX4, Amplex Red H2O2 fluorescence, 45 min; higher = more signal, called active from +8 up or from −8 down
# [10] = target: NADPH oxidase 5 (Homo sapiens) (UniProt Q96PH1); experiment: compounds shifting NOX5 Amplex Red fluorescence – cell-based, HEK293-NOX5, NOX inhibitor project, primary screen (AID 1161); settings: HEK293-NOX5, ionomycin, 45 min, higher = more signal
# Sequence of NADPH oxidase 5 (Homo sapiens) (Q96PH1 whole entry, looked up): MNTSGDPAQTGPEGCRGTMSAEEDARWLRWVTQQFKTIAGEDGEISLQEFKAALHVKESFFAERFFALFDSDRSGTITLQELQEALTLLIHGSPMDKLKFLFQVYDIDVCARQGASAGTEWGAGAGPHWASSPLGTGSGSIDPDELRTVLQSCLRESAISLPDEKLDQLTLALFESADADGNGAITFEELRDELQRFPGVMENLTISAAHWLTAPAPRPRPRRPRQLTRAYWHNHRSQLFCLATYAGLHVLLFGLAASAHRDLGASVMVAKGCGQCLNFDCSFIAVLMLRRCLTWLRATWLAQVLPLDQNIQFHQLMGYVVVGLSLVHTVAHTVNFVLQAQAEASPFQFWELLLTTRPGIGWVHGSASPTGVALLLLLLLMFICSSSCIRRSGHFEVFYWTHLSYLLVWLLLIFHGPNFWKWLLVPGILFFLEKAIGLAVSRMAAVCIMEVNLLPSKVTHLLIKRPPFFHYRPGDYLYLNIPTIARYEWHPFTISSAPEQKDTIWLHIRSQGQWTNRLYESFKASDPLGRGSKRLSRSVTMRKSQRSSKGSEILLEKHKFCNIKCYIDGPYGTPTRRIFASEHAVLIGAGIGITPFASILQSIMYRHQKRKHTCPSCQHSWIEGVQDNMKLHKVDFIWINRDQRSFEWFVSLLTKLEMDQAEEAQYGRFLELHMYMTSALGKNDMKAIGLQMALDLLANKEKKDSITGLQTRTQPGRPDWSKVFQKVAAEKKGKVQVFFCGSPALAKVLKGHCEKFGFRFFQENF
# Sequence of NADPH oxidase 4 (Homo sapiens) (Q9NPH5 whole entry, looked up): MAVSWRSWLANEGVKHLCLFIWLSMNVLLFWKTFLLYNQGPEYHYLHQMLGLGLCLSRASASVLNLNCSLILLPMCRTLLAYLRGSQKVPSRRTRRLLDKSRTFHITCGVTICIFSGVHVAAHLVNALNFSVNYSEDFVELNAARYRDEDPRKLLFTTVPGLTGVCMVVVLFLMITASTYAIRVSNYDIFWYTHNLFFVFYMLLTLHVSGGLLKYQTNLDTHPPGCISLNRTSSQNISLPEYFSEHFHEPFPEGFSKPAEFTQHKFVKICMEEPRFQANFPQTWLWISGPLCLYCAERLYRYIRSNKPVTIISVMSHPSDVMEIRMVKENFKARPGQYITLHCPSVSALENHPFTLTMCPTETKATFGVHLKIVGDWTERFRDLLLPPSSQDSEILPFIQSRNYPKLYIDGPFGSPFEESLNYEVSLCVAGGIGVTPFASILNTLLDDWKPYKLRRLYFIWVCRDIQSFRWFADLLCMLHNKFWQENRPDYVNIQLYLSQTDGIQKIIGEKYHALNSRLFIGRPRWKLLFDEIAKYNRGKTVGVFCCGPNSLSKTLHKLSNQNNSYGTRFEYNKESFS
# Sequence of NADPH oxidase 2 (Homo sapiens) (P04839 whole entry, looked up): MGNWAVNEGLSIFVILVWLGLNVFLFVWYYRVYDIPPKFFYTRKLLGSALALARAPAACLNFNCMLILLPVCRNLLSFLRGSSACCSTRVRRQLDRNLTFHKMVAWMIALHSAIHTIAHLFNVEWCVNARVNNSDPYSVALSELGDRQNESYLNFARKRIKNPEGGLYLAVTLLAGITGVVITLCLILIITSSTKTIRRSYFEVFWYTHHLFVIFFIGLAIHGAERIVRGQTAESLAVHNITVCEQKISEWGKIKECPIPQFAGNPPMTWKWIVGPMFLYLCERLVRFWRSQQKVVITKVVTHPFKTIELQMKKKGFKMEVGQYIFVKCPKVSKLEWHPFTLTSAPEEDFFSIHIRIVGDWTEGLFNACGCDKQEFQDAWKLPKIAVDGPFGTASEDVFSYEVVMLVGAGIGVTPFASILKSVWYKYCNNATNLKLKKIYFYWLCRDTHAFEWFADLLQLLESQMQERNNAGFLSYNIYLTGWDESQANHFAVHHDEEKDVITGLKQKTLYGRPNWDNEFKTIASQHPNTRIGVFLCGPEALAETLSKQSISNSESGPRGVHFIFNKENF
Structure (SMILES),z-score [1],composite z-score [2],z-score [3],z-score [4],z-score [5],z-score [6],z-score [7],z-score [8],z-score [9],z-score [10]
CC(=O)Nc1cc(Br)ccc1C(=O)O,-0.657 (inactive),0.0494,0.552 (inactive),0.501 (inactive),-0.904 (inactive),0.305 (inactive),-0.107,0.385 (inactive),-0.128 (inactive),-0.269
CC(C)c1ccc(NN2C(C(O)c3ccc(N(C)C)cc3)C=CC3C(=O)N(c4ccccc4)C(=O)C32)cc1 (stereo not given),-0.448 (inactive),0.544,1.72 (inactive),1.05 (inactive),0.655 (inactive),1.32 (inactive),-0.183,-1.14 (inactive),-0.983 (inactive),-2.39
COCCOC(=O)N1C(=O)[C@@]2(c3cc(C#CCNC(N)=O)ccc31)[C@H](c1ccc(O)cc1)N1[C@H](c3ccccc3)[C@H](c3ccccc3)OC(=O)[C@H]1[C@@H]2C(=O)NC[C@H](O)c1ccccc1,-0.388 (inactive),0.101,1.3 (inactive),1.1 (inactive),0.205 (inactive),0.559 (inactive),0.155,1.01 (inactive),0.326 (inactive),0.253
O=C1C2C=CC(C(O)c3cccs3)N(Nc3ccccc3F)C2C(=O)N1c1ccccc1 (stereo not given),0.386 (inactive),0.248,1.35 (inactive),-0.506 (inactive),-1.27 (inactive),-1.23 (inactive),0.224,-0.932 (inactive),-3.7 (inactive),-1.78
CC(C)Cc1ccc(CN2CC[C@@H](NS(=O)(=O)c3ccccc3)C2)cc1,-19.2 (active),-0.198,2.49 (inactive),0.408 (inactive),0.306 (inactive),0.574 (inactive),0.709,0.312 (inactive),-0.907 (inactive),-3.68
C[C@H]1NC(=O)[C@H](Cc2ccccc2)NC(=O)[C@@]23C(=O)N[C@@H](Cc4ccccc4)C2[C@H](C)[C@@]2(C)O[C@H]2C3/C=C/C/C=C\CNC1=O (stereo not given in full),0.806 (inactive),-0.193,2.27 (inactive),0.142 (inactive),-0.112 (inactive),0.501 (inactive),0.423,-0.287 (inactive),-1.42 (inactive),-0.197
CCCN1C(=O)[C@@]2(CCC(=O)OC(C)(C)C)N=C(c3ccc(OCCCO)cc3)O[C@H]2c2ccccc21,0.42 (inactive),-0.358,35.9 (active),37.4 (active),3.51 (inactive),9.08 (active),0.237,-2.74 (inactive),-0.665 (inactive),-1.96
COCCOC(=O)N1C(=O)[C@@]2(c3ccccc31)[C@H](C(=O)NC[C@H](O)c1ccccc1)[C@H]1C(=O)O[C@H](c3ccccc3)[C@H](c3ccccc3)N1[C@@H]2c1ccc(OCCO)cc1,1.32 (inactive),-0.496,3.97 (inactive),1.89 (inactive),0.968 (inactive),0.999 (inactive),0.29,0.463 (inactive),1.13 (inactive),-0.739
COCCCNC(=O)[C@@]1(c2ccc([N+](=O)[O-])cc2)CC(=O)N(CC23CC4CC(CC(C4)C2)C3)[C@@H]1c1ccc(CO)cc1,0.697 (inactive),0.616,4.55 (inactive),0.958 (inactive),1.47 (inactive),0.888 (inactive),0.0694,-0.237 (inactive),-1.44 (inactive),-1.74
CCCCC=C[C@@H](NC(=O)c1ccc(C(=O)OC)cc1)c1ccccc1,-1.63 (inactive),0.317,2.85 (inactive),0.589 (inactive),0.63 (inactive),0.569 (inactive),0.12,-1.88 (inactive),-3.48 (inactive),0.0463
CCN(CC)c1ccc(N2CC=CC34O[C@@H]5/C=C\CCCOC(=O)C5[C@H]3C(=O)N(C(CO)C(C)C)[C@@H]4C2=O)cc1 (stereo not given in full),-0.522 (inactive),-0.137,1.38 (inactive),0.486 (inactive),0.883 (inactive),0.648 (inactive),-0.713,0.0116 (inactive),0.337 (inactive),0.492
